# Reference: PubChem BioAssay AID651813 (National Center for Advancing Translational Sciences (NCATS), 2012)
# Out of some 2,100 compounds screened, about 1,100 (52%) were called active. Not shown: some 27% with an inconclusive outcome. The set was probably picked from earlier hits. This is one part of the list. Unmarked numbers belong to inactive results. Calls follow the shape of the dose curve; as a rule, active = well fitted inhibition curve with a large enough effect; inconclusive = small, poorly fitted or top-dose-only effect; inactive = no such curve, though single readings can be large or run the other way.
# Molecular target: DNA dC->dU-editing enzyme APOBEC-3G (Homo sapiens) (UniProt Q9HC16)
# Sequence (Q9HC16 whole entry, looked up): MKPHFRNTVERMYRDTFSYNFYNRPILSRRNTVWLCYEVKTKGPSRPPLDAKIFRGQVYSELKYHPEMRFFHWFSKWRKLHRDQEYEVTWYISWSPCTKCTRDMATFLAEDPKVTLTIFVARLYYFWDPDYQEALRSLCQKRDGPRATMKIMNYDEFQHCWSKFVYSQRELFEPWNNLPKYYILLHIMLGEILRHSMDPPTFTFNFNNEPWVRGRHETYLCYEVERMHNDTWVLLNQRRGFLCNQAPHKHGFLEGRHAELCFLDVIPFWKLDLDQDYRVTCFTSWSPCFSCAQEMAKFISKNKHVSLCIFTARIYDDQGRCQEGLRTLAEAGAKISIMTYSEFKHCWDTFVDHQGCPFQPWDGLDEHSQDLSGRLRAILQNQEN
# Test: qHTS for inhibitors of Vif-A3G interactions: Cherry picks counterscreen;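 also: hits raise yellow fluorescence by blocking Vif-driven A3G-eYFP degradation; nearly all actives have a fitted effect of over 70% in size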;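 as to max response: max response given as percent of control signal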
# Settings: HeLa A3G-eYFP + Vif (tagged APOBEC3G with the HIV-1 protein that degrades it), eYFP fluorescence, 24 h
# Outline: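 HeLa cells stably expressing A3G-eYFP and Vif were treated for 24 h at 37 deg C with compounds at several concentrations; yellow fluorescence (Ex 488 nm, Em 500-530 nm) read by Acumen Explorer, MG132 as positive control.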
# Potency is read from the fitted curve at half-maximal effect.
SMILES,Potency,max response
CCCC(=O)NC1=C(Cl)C(=O)c2ccccc2C1=O,,62.1%
COc1cc(-c2cnc3c(NC(C)=O)cc(-c4ccccc4CN(C)C)cn23)cc(OC)c1OC,14 µM (active),
Cc1cc(NC(=O)COC(=O)c2ccc(S(=O)(=O)N3CCCc4ccccc43)cc2)no1,4.44 µM (active),
COc1ccc(/C=N/NC(=O)c2[nH]nc3c2CCc2ccccc2-3)cc1OC,3.96 µM (active),
C=CCn1c(O)c(N=NC(=O)CNC(=O)c2ccco2)c2ccccc21,12.5 µM (active),
O=C(Oc1ccc(Cl)c2cccnc12)c1ccco1,,17.4%
CCOCCC(=O)Nc1ccc2c(c1)c(=O)n(C)n2C/C=C/c1ccccc1,11.2 µM (active),
CS(=O)(=O)N1N=C(c2ccccc2)CC1c1ccc2c(c1)OCO2 (stereo not drawn),12.5 µM (active),
O=C1/C(=C/c2ccc(O)cc2)SC(=S)N1Cc1cccnc1,,-0.458%
CN(C)c1ccc(/C=C2/C[N+](C)(C)C/C(=C/c3ccc(N(C)C)cc3)C2=O)cc1,8.2 µM (active),
C=CCOc1c(Cl)cc(C(=S)N2CCCC2)cc1OCC,15.8 µM (active),
COc1ccc(OC)c(-c2cc(-c3cccnc3)nc(N)c2C#N)c1,5.59 µM (active),
O=C1c2cccc3c(N4CCCCC4)ccc(c23)C(=O)N1c1cccc(O)c1,2.59 µM (active),
CCC(C)[C@H](NC(=O)N1CC(=O)Nc2ccccc21)C(=O)Nc1ccccc1C (stereo partly drawn),9.94 µM (active),
COc1ccc2[nH]cc(/C=C/c3cc[n+](C)cc3)c2c1,9.2 µM (active),
COc1cc(C(=O)Nc2ccc(C)cc2)c2ccccc2n1,2.5 µM (active),
CC(C)(C)NCC(=Cc1ccccc1)C(=O)c1ccccc1,,-3.58%
CCOC(=O)N1CCN(/C=C(\C#N)c2nc3ccccc3s2)CC1,23.1 µM (active),
CC(=O)C1=C(C)NC(SCC(=O)c2ccc(Cl)cc2)=C(C#N)C1c1ccco1 (stereo not drawn),16.4 µM (active),
Cc1cc(-c2ccccc2)c2c3c(c(-c4ccccc4)n2n1)c(=O)n(C)c(=O)n3C,,9.15%
CCOC(=O)c1c(C)sc(-c2c(-c3ccccc3)[nH]c3[nH]c(=O)[nH]c(=O)c23)c1O,18.4 µM (active),
CN(C)c1ccc(/C=C/c2ccncc2)cc1,2.59 µM (active),
c1ccc2c(CCc3c[nH]c4ccccc34)ccnc2c1,16.4 µM (active),
Cc1ccc(Cn2nnc3c(=O)n(CC(=O)NCc4ccccc4)cnc32)cc1,8.86 µM (active),

SMILES,Potency,max response
CCC(C)Sc1cc(-c2nc3ccccn3c2NC2CCCCC2)ccc1OC (stereo not drawn),,6.89%
COc1cc2nc(SCC(=O)NCc3ccco3)n(Cc3ccc(Cl)cc3)c(=O)c2cc1OC,,-29.6%
CCCCOc1ccc(/C=C/C2=CC(C)(C)NC(=S)N2)cc1OCC,,-1.97%
Cn1c(=O)c2cc(NC(=O)Cc3cccc4ccccc34)ccc2n1-c1ccccc1,11.2 µM (active),
CN(C)c1ccc(/C=C2\SC(N3CCCCC3)=NC2=O)cc1,20.6 µM (active),
Cc1ccc(CNC(=O)c2cccc3c2C(=O)c2ccc(N4CCCCC4)cc2S3(=O)=O)cc1,18.4 µM (active),
COc1cc(OC)c(OC)cc1/C=C1\CC(C)C/C(=C\c2cc(OC)c(OC)cc2OC)C1=O (stereo not drawn),20.6 µM (active),
Cc1cccc(C(=O)Nc2nnc(C3=COCCO3)o2)c1,,-1.82%
COc1ccc2c(Cl)c(C(=O)N/N=C3\CCCC(=O)C3)sc2c1,12.5 µM (active),
CN(C)S(=O)(=O)c1ccc2c(c1)/C(=C/c1cc3c([nH]1)CCCC3)C(=O)N2,2.8 µM (active),
COc1cccc(CNCCSc2nnnn2C)c1OCc1ccc(F)cc1,,2.02%
Cc1ccc2[nH]cc(/C=C/c3cc[n+](C)cc3)c2c1,1.4 µM (active),
O=C(O)CCCN1C(=O)/C(=C\C(Cl)=C\c2ccccc2)SC1=S,5.59 µM (active),
S=C(NN=Cc1ccccn1)Nc1ccccn1,,20.1%
Cc1c(NC(=O)c2csc3c2CCCC3)c(=O)n(-c2ccccc2)n1C,,-8.09%
COc1cc(/C=C(\C#N)c2nc3ccccc3[nH]2)ccc1O,2.31 µM (active),
CCC(=C/c1sc2ccc3ccccc3c2[n+]1C)/C=C1\Sc2ccc3ccccc3c2N1C,,-21.8%
CCOc1ccccc1C1CC(=O)NC2=C1C(=O)CCC2 (stereo not drawn),12.5 µM (active),
N#CC1=C(N)Oc2ccc3ccccc3c2C1c1cccnc1 (stereo not drawn),6.27 µM (active),
CN(C)c1ccc(/C=C/c2ccnc3ccc(N)cc23)cc1,18.4 µM (active),
Cc1ccc(C(=O)NCCn2c(N)c(C#N)c3nc4ccccc4nc32)cc1,23.1 µM (active),
Cc1ccc(S(=O)(=O)Nc2cc(Cl)c(O)c3ncccc23)cc1,,10.1%
C(=C\c1c[nH]c2ccccc12)/c1nccc2ccccc12,10.3 µM (active),
CCOc1ccccc1N1CC(c2nc3ccccc3n2Cc2c(C)cc(C)cc2C)CC1=O (stereo not drawn),,-2.71%

SMILES,Potency,max response
C[n+]1cc(C(=O)N2CCCCC2)ccc1/C=C/c1c[nH]c2ccccc12,17.7 µM (active),
Cn1cccc1/C=C1\CC(C(C)(C)C)C/C(=C\c2cccn2C)C1=O (stereo not drawn),8.2 µM (active),
Cc1ccc(/C=N/NC(=O)C2COc3ccccc3O2)s1 (stereo not drawn),7.9 µM (active),
N=C1S/C(=C\c2ccc(-c3cccc(Cl)c3)o2)C(=O)N1c1nccs1,16.4 µM (active),
Cc1cccc(CN2C(=O)N/C(=C/c3ccc(C)s3)C2=O)c1,6.27 µM (active),
COc1cc(S(=O)(=O)Nc2ccccc2N2CCCCC2)ccc1NC(C)=O,2.23 µM (active),
CCN(CC)c1ccc(/C=C(/C#N)c2nc3ccccc3[nH]2)c(OC(C)C)c1,,42%
O=C(Nc1ccccc1OC(=O)c1ccccc1)c1ccccc1,17.7 µM (active),
CC[N+](C)(C(=O)O)/C(=C\c1ccccc1)c1ccnc2ccccc12 (stereo not drawn),16.4 µM (active),
COc1ccc(C(=O)Nc2sc3c(c2C#N)CCN(C(C)=O)C3)cc1,12.5 µM (active),
CC(/C=C/c1ccc(N(C)C)cc1)=N\N=C(/N)SC1CC(=O)N(c2ccc(C(=O)O)cc2)C1=O (stereo not drawn),,-29.3%
Cc1ccc(NC(=S)N=Nc2c(O)n(C)c3ccc(S(=O)(=O)N4CCOCC4)cc23)cc1,,0.754%
Fc1ccc(CNc2nc3ccccc3n3nnnc23)cc1,23.1 µM (active),
COc1ccc(NC(=O)c2cccc3ccccc23)cc1,15.8 µM (active),
C=CCN1C(=O)c2ccc(C(=O)N(CC(C)C)c3c(N)n(CCCC)c(=O)[nH]c3=O)cc2C1=O,,1.27%
COc1cc(-c2noc(C)c2C#Cc2ccc(N)cc2)cc(OC)c1OC,0.444 µM (active),
N#CC(=Cc1ccccn1)c1nc(-c2ccc(Cl)cc2)cs1,6.27 µM (active),
Nc1c(C(=O)N/N=C/c2ccc(F)cc2)oc2nc(-c3ccccc3)cc(-c3ccco3)c12,6.27 µM (active),
CCCCCCNc1ccc(/C=C/c2ccnc3ccccc23)cc1,18.4 µM (active),
CCC(=Nc1ccccc1O)C1=C(O)CC(c2ccccc2)CC1=O (stereo not drawn),,16.4%
Cc1ccc(Cc2c(C3CCCCC3)nc3ccc(C)cn23)cc1,,27.2%
N#CC1=C(N)Oc2cc(N)ccc2C1c1cccc(Br)c1 (stereo not drawn),0.627 µM (active),
O=[N+]([O-])c1cc(Cl)c2cccnc2c1O,,30.7%
N#Cc1c(C(F)(F)F)cc(-c2cccs2)nc1SCC(=O)Nc1cccc(Cl)c1,,-23.7%

SMILES,Potency,max response
CC(C)n1cc(/C=C/c2cc[n+](C)cc2)c2ccccc21,3.53 µM (active),
COc1ccc(-c2cc(NC(C)=O)c3ncc(-c4cc(OC)c(OC)c(OC)c4)n3c2)cn1,5.59 µM (active),
COc1ccc(N/C=C/C(=O)c2cc(OC)c(OC)c(OC)c2)cc1,0.886 µM (active),
COc1cc(C2c3cc4c(cc3C(OC3OC5COC(c6cccs6)OC5C(O)C3O)C3COC(=O)C23)OCO4)cc(OC)c1O (stereo not drawn),,-84.8%
COc1ccc2[nH]c(C(=O)N/N=C/c3ccc(OC)c(O)c3)cc2c1,4.44 µM (active),
N#CCc1ccc(NC(=O)/C=C/c2ccc([N+](=O)[O-])o2)cc1,13 µM (active),
Cc1c(=O)n(OCc2ccc(Cl)cc2)c2ccccc2[n+]1[O-],,-2.47%
CCOc1cc(-c2nnc(SCC(=O)NCc3ccccc3)nc2-c2ccc(OC)c(OCC)c2)ccc1OC,2.31 µM (active),
COc1ccc(-c2csc(-c3ccc(O)cc3)n2)cc1,5.59 µM (active),
N#CC(C(=S)Nc1ccccc1)c1nc2ccccc2[nH]1 (stereo not drawn),,-4.48%
Cc1ccc(C(=O)NN(C)c2nc3ccccc3nc2C(F)(F)F)cc1,6.27 µM (active),
CSc1nc2ccccc2cc1/C=C(\C#N)c1cccc(C)c1,12.5 µM (active),
CCS(=O)(=O)N1N=C(c2cccc(NS(C)(=O)=O)c2)CC1c1ccc(C)cc1 (stereo not drawn),23.1 µM (active),
Cc1ccc(/C=C2/NC(=O)N(Cc3ccccc3)C2=O)s1,20.6 µM (active),
CCOc1ccc(CN2C(=O)c3ccccc3Sc3ccc(C(=O)O)cc32)cc1,4.61 µM (active),
C=CCOc1ccc2nc(NC(=O)OC)[nH]c2c1,2.23 µM (active),
CNc1cncc(-c2cc(C)c(O)c(C)c2)n1,4.98 µM (active),
Cc1cc(NC(=O)CSc2nc(-c3cccs3)nc3ccccc23)no1,3.53 µM (active),
CN(C)c1ccc(/C=C/C(=O)c2ccc(O)cc2)cc1,,57%
O=c1[nH]c(NCc2ccco2)nnc1Cc1ccccc1Cl,15.8 µM (active),
N#C/C(=C\c1ccc(Cl)cc1)c1nc2ncccc2[nH]1,,-13.6%
